In the supplement of paper PMC6555819 one finds PBM binding z-score data, which are given here for 18 sequences.

In the assay the test system is VDR homodimer (NR concentration 270 nM). Briefly: PBM binding z-score (relative to random genomic background probes); higher = stronger binding; sequences stand for … in GC…GCGATTGACAGCGTAGAATGAAGG
In outline:
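On custom Agilent 4×180K arrays, double-stranded probes with 34-nt variable regions carried direct-repeat seeds, single-nucleotide variants, half-site ablations or random human genomic background. Ligand-free nuclear receptor dimers were applied for 1 h, and binding was read with antibodies against each partner (one per run). Binding z-scores come from regression-normalized fluorescence, with the random background probes as reference.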
Sequence CAAACTAGGTCAAGAGGTCAACGTCCGCTTCCCG returned a PBM binding z-score of 3.84.

CCTCACGGGTCACTCCAGGTTATAGCATCGGAGT gave a PBM binding z-score of 1.94.

CGTCAAAGTTCAAGGTAACCTAACAGAAAGCAGC returned a PBM binding z-score of 2.84.

Turning to TCTATTGGTTGAAGGGCAACCGACGAGTCCGTTT, the PBM binding z-score amounted to 1.24.

Take TCGATTAGGTTAGTCGGGGCATTCAGCCAACATA: the PBM binding z-score is 0.465.

AGAATGAGGTTATTAAGGTCAGGGAATTGCGGTC displayed a PBM binding z-score of 4.86.

As to CAAACTAGGTCACCGGAAGGTCCAAGTCCGCATG, the PBM binding z-score is 1.68.

Take TCTACTAGGTCAGTTGGTCAGCTAACGAGCTGCC: the PBM binding z-score worked out at 0.162.

Turning to CTACCAAGGTTAACAAGGTCGTTGATTACTATTC, the PBM binding z-score is 3.98.

In turn, CCTACTGGGCCATTCAGAGGTCATTGGTCATATG registered a PBM binding z-score of 3.34.

As for CGTCCTAGGTCAGCAGGTCAGTGAAAGCGACGTG, the PBM binding z-score stood at 0.285.

As for AGAACGAGGGCACGCGGAGTTGATAGCAGAGTAG, the PBM binding z-score turned out to be 1.18.

The sequence TAGCCTAGGTCATGCGGGCCAGTTTAGTGTCGGC registered a PBM binding z-score of 0.95.

For CGAACGAGGGCATGAGTTGGTAGCAAATGCCGAT, the PBM binding z-score was found to be 0.904.

For CCTACTGGCCCAAAAAGGTCATTGATGCCGATAA, the PBM binding z-score came out at 2.65.

Sequence ACTAGTTGGTCGGCTGAGGTCACACACAATTCGG had a PBM binding z-score of 3.84.

For TCTTGTAGATCAACAGGAGGTTATGAAAGATCGA, the PBM binding z-score is -0.167.

In turn, TCATATAGGTAATACAAGTGAAAGTCGGCATCTA displayed a PBM binding z-score of 0.435.
